One experiment addresses Albumin (Bos taurus) (UniProt P02769). The experiment is described as follows: compounds binding labelled BSA control protein – biochemical, small-molecule microarray, Alexa647 label, 635/667 nm fluorescence, artefact control for SMM control protein annotation, profiling panel (AID 1118).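 Note: score merges 667 nm emission intensity and signal-to-noise per printed compound spot.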 The settings on record: BSA-A647 binding, fluorescence 635 nm, higher = more signal.
A short description of experiment [1]: probe aXIP binding to arrayed compounds – biochemical, NeuroSMM set, 635/667 nm fluorescence, primary screen (AID 1119).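 Note: probe is the protein aXip251-270 applied at 1 µg/mL to compound-printed slides; binding of probe to printed compounds measured as 667 nm fluorescence plus signal to noise.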 The settings on record: small-molecule microarray, higher = more signal, called active from +8 up or from −8 down.
Experiment [2] can be described thus: probe aNOTCH3 binding on compound microarray – biochemical, small-molecule microarray, 635/667 nm fluorescence, primary screen (AID 1120).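 Note: probe is a biotin-tagged antibody raised against NOTCH3 rather than NOTCH3 protein; score merges spot fluorescence near 667 nm with spot signal to noise.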 Particulars: higher = more signal.
Experiment [3] is described as follows: probe aNOTCH2 binding on compound microarray – biochemical, small-molecule microarray, 635/667 nm fluorescence, primary screen (AID 1121).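 Note: score merges feature fluorescence read at 667 nm with its signal to noise.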 Particulars: higher = more signal.
Experiment [4] deals with Carbonic anhydrase 2 (Homo sapiens) (UniProt P00918). The experiment is described as follows: compounds binding carbonic anhydrase 2 – biochemical, small-molecule microarray, Alexa647-labelled CAII, profiling panel (AID 1122). The settings on record: CAII-A647 binding fluorescence, higher = more signal.
Experiment [5] can be described thus: COS7 lysate on small-molecule microarray, probe aHis, 635 nm (AID 1123).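 Note: z-score combines 667nm fluorescence intensity with signal-to-noise per printed compound spot.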 The settings on record: COS7 cell lysate, fluorescence, higher = more signal.
Experiment [6] in a line: probe aLAP1 signal on lysate-treated microarray – cell lysate, small-molecule microarray, COS7 lysate, primary screen (AID 1124).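 Note: lysate comes from COS7 cells expressing LAP1 and is applied at 0.3 µg/mL; score merges spot fluorescence near 667 nm with signal-to-noise over triplicate slides.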 Particulars: probe aLAP1, fluorescence, higher = more signal.
Another experiment concerns Sam68 (KHDRBS1). Briefly: compounds binding KHDRBS1 protein – biochemical, small-molecule microarray, 635 nm fluorescence, primary screen (AID 1125).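 Note: score merges 667 nm channel intensity with signal to noise over triplicate slides.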 The settings on record: higher = more signal.
Experiment [7] deals with Chordin-like protein 2 (CHRDL2). The experiment is described as follows: compounds binding chordin-like 2 – biochemical, small-molecule microarray, 635 nm fluorescence, primary screen (AID 1126).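 Note: printed compound slides probed with Chrdl2 protein at 4 µg/mL for 1 h at 4 C; score merges 667 nm emission intensity with signal to noise over three replicate slides.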 Particulars: fluorescence 635 nm, higher = more signal.
Experiment [8] has as its target Concanavalin-A (Canavalia ensiformis) (UniProt P02866). The experiment is described as follows: compounds binding concanavalin A lectin – biochemical, small-molecule microarray, Alexa647 label, 635 nm, artefact control for SMM control protein annotation, primary screen (AID 1127).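 Note: z combines 667 nm emission intensity with signal-to-noise across three replicate slides.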 The settings on record: ConA-A647 binding fluorescence, higher = more signal.
Experiment [9] can be described thus: compounds binding Alexa647 anti-His antibody – biochemical, small-molecule microarray, 635 nm fluorescence, artefact control for SMM control protein annotation, primary screen (AID 1128).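 Note: score merges feature fluorescence with signal-to-noise for each printed compound spot.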 The settings on record: higher = more signal.
Experiment [10] has as its system Human papillomavirus type 1a E7 protein (residues 1-88). The experiment is described as follows: HPV1a E7 small-molecule binders, primary screen, biochemical, small-molecule microarray, residues 1-88, 635 nm (AID 1129). Particulars: small-molecule microarray binding, fluorescence 635 nm; higher = more signal.
The target in experiment [11] is Focal adhesion kinase 1 (Homo sapiens) (UniProt Q05397). The experiment is described as follows: PTK2 protein binding on printed compound slides – biochemical, small-molecule microarray, 635/667 nm fluorescence, BSA, DTT, primary screen (AID 1130).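 Note: composite of spot emission at 667 nm and signal to noise over triplicate slides.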 The settings on record: 635 nm fluorescence, higher = more signal.
Chain of Focal adhesion kinase 1 (Homo sapiens) (Q05397 whole entry, looked up): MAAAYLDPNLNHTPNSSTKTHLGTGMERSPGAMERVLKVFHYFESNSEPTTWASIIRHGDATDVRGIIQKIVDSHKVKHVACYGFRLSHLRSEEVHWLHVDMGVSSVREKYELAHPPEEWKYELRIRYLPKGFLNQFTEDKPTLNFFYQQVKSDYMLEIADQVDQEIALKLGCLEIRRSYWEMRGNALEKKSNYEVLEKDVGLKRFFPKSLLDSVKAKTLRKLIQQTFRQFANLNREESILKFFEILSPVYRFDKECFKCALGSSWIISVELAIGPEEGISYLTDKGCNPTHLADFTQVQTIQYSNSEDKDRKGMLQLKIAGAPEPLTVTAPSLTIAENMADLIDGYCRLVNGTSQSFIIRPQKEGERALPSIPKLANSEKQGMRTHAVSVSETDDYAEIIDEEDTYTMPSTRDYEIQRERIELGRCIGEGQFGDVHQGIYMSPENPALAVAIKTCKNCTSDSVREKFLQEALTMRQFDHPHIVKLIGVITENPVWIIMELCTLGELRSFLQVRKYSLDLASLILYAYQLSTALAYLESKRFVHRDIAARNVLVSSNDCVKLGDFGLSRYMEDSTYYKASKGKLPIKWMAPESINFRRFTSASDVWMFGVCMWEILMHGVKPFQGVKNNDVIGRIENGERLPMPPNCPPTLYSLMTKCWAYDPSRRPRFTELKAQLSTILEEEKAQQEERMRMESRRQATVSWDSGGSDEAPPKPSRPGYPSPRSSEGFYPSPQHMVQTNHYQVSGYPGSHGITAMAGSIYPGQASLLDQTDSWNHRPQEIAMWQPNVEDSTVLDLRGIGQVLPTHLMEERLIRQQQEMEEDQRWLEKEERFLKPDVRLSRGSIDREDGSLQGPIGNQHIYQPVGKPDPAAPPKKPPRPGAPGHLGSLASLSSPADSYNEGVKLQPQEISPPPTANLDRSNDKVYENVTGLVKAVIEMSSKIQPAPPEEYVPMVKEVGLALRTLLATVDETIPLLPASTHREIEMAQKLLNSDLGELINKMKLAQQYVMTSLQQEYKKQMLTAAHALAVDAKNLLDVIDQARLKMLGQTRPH
Experiment [12] has as its system Fibrinogen (Alexa647-labelled). The experiment is described as follows: Alexa647-fibrinogen binding to printed small molecules – biochemical, small-molecule microarray, 635/667 nm fluorescence, artefact control for SMM control-protein annotation, profiling panel (AID 1131).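 Note: z-score merges 667 nm fluorescence with per-spot signal-to-noise over triplicate slides.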 Particulars: fibrinogen-A647 binding fluorescence, higher = more signal.
For experiment [13], the target named is Follistatin (Homo sapiens) (UniProt P19883). Briefly: FST protein binding to printed compounds – biochemical, small-molecule microarray, 635/667 nm fluorescence, primary screen (AID 1132). The settings on record: 635 nm fluorescence, higher = more signal.
Chain of Follistatin (Homo sapiens) (P19883 whole entry, looked up): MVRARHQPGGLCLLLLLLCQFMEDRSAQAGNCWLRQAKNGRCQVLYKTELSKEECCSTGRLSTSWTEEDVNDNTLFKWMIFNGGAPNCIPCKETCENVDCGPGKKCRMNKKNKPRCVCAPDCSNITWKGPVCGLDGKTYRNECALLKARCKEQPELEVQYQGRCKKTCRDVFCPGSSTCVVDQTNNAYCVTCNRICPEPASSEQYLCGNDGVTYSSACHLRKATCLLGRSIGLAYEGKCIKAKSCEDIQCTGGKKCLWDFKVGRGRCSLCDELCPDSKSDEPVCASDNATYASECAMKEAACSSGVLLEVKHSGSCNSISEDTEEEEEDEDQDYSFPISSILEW
The target in experiment [14] is Fibroblast growth factor 2 (Homo sapiens) (UniProt P09038). Briefly: basic fibroblast growth factor binding to printed compounds – biochemical, small-molecule microarray, 635/667 nm fluorescence, primary screen (AID 1133). Particulars: FGF2, fluorescence 635/667, higher = more signal.
Chain of Fibroblast growth factor 2 (Homo sapiens) (P09038 whole entry, looked up): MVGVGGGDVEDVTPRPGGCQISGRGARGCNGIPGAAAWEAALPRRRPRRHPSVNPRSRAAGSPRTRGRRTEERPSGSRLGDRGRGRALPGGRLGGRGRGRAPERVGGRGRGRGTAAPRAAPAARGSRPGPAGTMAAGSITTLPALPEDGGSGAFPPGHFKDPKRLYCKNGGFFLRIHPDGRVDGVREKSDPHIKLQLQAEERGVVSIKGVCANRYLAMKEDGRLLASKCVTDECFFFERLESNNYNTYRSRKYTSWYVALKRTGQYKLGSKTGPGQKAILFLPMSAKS
Experiment [15] in a line: JC-1 mitochondrial potential readout, lung cancer cells – cell-based, A549, JC-1 fluorescence, basal, 24 h, 100 nL, profiling panel (AID 1138).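 Note: A549 lung adenocarcinoma cells under basal conditions with no added stimulus; test concentration not given here.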 The settings on record: higher = more signal.
For another experiment, the system named is Lefty1. Briefly: Lefty1 protein binding to printed compounds – biochemical, small-molecule microarray, 635/667 nm fluorescence, primary screen (AID 1139). The settings on record: fluorescence 635/667, higher = more signal.
The subject of experiment [16] is wheat germ agglutinin (Triticum aestivum), Alexa647-labelled. The experiment is described as follows: Alexa647-WGA lectin binding to printed small molecules – biochemical, small-molecule microarray, 635/667 nm fluorescence, artefact control for SMM control-protein annotation, profiling panel (AID 1140).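 Note: score merges 667 nm feature emission with signal to noise over triplicate slides.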 Particulars: WGA-A647 binding, 635 nm fluorescence, higher = more signal.

Experiment [17] concerns the target Luciferin 4-monooxygenase (Photinus pyralis) (UniProt P08659). Briefly: inhibition of purified Photinus pyralis luciferase – biochemical, luminescence, purified enzyme, 2006 set, primary screen (AID 1141).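 Note: cell-free assay with purified firefly luciferase at 100 ng per well in PBS; test concentration not given here.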 Particulars: purified firefly luciferase, SteadyGlo luminescence, 30 min; higher = more signal, called active from +8 up or from −8 down.

SMILES strings stand for the structures. Active and inactive are the calls of the source.

Chain of Luciferin 4-monooxygenase (Photinus pyralis) (P08659 whole entry, looked up): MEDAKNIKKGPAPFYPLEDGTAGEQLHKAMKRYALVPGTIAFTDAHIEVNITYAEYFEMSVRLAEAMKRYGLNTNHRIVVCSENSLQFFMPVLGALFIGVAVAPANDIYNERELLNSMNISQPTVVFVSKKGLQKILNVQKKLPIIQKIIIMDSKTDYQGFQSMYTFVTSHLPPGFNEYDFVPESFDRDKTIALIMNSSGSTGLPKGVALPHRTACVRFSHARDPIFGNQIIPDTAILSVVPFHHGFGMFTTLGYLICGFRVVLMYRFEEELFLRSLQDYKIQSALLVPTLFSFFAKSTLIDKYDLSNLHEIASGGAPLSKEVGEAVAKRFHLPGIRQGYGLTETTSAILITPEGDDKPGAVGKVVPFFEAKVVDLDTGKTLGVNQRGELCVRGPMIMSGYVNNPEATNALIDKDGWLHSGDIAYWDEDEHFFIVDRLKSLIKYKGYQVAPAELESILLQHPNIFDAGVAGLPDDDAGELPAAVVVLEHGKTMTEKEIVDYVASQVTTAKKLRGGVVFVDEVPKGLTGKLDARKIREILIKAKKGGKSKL
Chain of Albumin (Bos taurus) (P02769 whole entry, looked up): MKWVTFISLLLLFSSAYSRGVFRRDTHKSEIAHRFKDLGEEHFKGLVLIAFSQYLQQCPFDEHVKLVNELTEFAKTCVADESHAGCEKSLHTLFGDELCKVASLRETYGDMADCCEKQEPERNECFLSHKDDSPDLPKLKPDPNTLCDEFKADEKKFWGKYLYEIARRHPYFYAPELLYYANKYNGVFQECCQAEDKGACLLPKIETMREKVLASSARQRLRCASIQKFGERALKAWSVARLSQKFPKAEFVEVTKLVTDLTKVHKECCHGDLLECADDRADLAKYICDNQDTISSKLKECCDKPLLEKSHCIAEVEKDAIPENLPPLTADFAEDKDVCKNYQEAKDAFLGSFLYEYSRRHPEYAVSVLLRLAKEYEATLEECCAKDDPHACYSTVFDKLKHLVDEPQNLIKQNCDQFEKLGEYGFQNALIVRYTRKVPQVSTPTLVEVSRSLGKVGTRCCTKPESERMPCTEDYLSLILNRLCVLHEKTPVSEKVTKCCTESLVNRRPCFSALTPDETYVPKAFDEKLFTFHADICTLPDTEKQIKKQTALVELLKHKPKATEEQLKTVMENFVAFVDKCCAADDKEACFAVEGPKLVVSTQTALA
Chain of Concanavalin-A (Canavalia ensiformis) (P02866 whole entry, looked up): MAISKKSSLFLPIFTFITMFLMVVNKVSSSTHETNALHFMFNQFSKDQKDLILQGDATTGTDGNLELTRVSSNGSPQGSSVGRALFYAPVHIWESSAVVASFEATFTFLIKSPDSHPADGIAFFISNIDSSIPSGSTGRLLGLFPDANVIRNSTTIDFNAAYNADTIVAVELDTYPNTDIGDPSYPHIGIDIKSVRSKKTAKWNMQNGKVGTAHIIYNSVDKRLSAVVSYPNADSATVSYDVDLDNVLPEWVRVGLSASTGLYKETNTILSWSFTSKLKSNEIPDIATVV

Take `CCOC(=O)C[C@H]1[C@H](OC(=O)c2ccccc2-c2ccccc2)[C@@H](NC(=O)c2ccc(-c3ccccc3)cc2)c2cc(OCCCO)ccc2N1C(=O)c1ccccc1`: the composite z-score was 0.822 with Albumin (Bos taurus); 0.0456 in experiment [2]; -0.11 in [3]; 0.222 in experiment [4]; 0.961 in experiment [5]; -0.133 in [6]. For the same compound, the composite z-score in the experiment on Sam68 (KHDRBS1) came to 1.23; in experiment [7] it was 0.225; in [8], 0.534; in [9] it was 0.426; in experiment [10], 0.78; in [11], 0.177. Moreover, the composite z-score in experiment [12] came out at 0.58; in [13], 0.77; in experiment [14], 0.466; with Lefty1, 0.935; in experiment [16], 0.17. In experiment [1], the composite Z-score was 0.148 (inactive). Moreover, the z-score in experiment [15] is 1.39; in [17], -0.0993 (inactive).

Consider `CC1CC/C=C\[C@H]2OC34C=CCN(CCN5CCOCC5)C(=O)[C@H]3N(CCCCCO)C(=O)[C@@H]4C2C(=O)O1` (stereo not given in full), for which the composite z-score in the experiment with Albumin (Bos taurus) was -1.19; in [2], -0.178; in experiment [3], -0.175; in experiment [4], 0.899; in experiment [5], -0.471; in experiment [6], -0.653. Besides, the composite z-score in the experiment on Sam68 (KHDRBS1) was -1.25; in experiment [7], -0.191; in experiment [8], -0.233; in experiment [9], -0.417; in [10], -1.44; in [11], -0.197. The composite z-score is -1.2 in [12]; -0.381 in experiment [13]; -0.206 in [14]; -0.376 with Lefty1; -0.577 in experiment [16]. The composite Z-score in experiment [1] is 0.905 (inactive). Further, the z-score in [15] was -0.485; in experiment [17], -0.115 (inactive).

Turning to `COC(=O)c1c2oc(c1C(=O)OC)C(=O)N[C@H](Cc1ccccc1)Cn1nncc1C1(CCCCC1)NC(=O)N[C@H](CO)CC2`, the composite z-score with Albumin (Bos taurus) is -0.399; in experiment [2], -0.143; in experiment [3], -0.192; in experiment [4], 0.163; in experiment [5], 0.388; in [6], -0.0073. The composite z-score was determined as 0.702 in the experiment on Sam68 (KHDRBS1); 0.419 in experiment [7]; 0.0053 in [8]; 0.265 in experiment [9]; 0.275 in experiment [10]; 0.13 in experiment [11]. The composite z-score in experiment [12] is -0.0472; in experiment [13], 0.373; in experiment [14] it was 0.1; in the experiment on Lefty1, 0.553; in experiment [16] it was -0.0322. The composite Z-score in experiment [1] was 0.699 (inactive). Besides, the z-score in [15] is 3.5; in experiment [17] it was -0.676 (inactive).

`COC(=O)[C@@]1(Cc2ccccc2)[C@H]2c3cc(C(=O)N(C)C)n(Cc4cc(F)c(F)c(F)c4)c3C[C@H]2CN1C(=O)c1ccccc1`: the composite z-score with Albumin (Bos taurus) was 1.04; in [2], 0.692; in [3], 0.289; in experiment [4] it was 0.656; in experiment [5], 2.8; in experiment [6], 0.525. The composite z-score is 1.32 with Sam68 (KHDRBS1); -0.801 in experiment [7]; 0.953 in experiment [8]; 2.19 in experiment [9]; 1.22 in experiment [10]; 0.692 in experiment [11]. The composite z-score in experiment [12] was 0.832; in experiment [13] it was 0.83; in [14] it was -0.311; with Lefty1 it was -0.807; in experiment [16], 0.418. In [1], the composite Z-score is -0.389 (inactive). The z-score in [15] was -0.322; in experiment [17] it was 1.78 (inactive).

On to `COC(=O)[C@@]1(Cc2ccc(OC)cc2)[C@H]2c3cc(C(=O)N(C)C)n(CCSCCO)c3C[C@H]2CN1C(=O)c1ccccc1`, for which the composite z-score with Albumin (Bos taurus) was 0.905; in experiment [2] it was 0.182; in experiment [3], 0.407; in [4], 0.844; in experiment [5], 2.4; in [6] it was -0.0747. In addition, the composite z-score was 1.23 in the experiment with Sam68 (KHDRBS1); -0.186 in [7]; 1.13 in experiment [8]; 0.957 in experiment [9]; 1.32 in experiment [10]; 1.68 in [11]. The composite z-score in experiment [12] is 0.971; in experiment [13], 0.108; in experiment [14], -0.569; in the experiment with Lefty1 it was -1.03; in experiment [16], 0.515. Further, in experiment [1], the composite Z-score was -0.786 (inactive). Further, the z-score was -0.399 in [15] and -0.572 (inactive) in experiment [17].
